Screens deposited in PubChem by National Center for Advancing Translational Sciences (NCATS).
Cycloheximide cs: affects cycloheximide protein synthesis inhibition readout, counter-screen; cell reporter, cycloheximide protein synthesis inhibition counterscreen; max response, %; 12% of 300,000 active; AID 2314; in the data active = max response mostly above about 13%, no sharp cut-off; inactive = mostly below about 14%; also: read at 38.3 µM for the half of the compounds with a filed dose; 0% is about no effect
Shiga toxin inh: inhibitors of Shiga toxin in Vero cells; inhibition, % at 38.7 µM; Vero cells, Shiga toxin protein synthesis inhibition reporter; AID 2315; 9.2% of 290,000 active; in the data active = inhibition mostly above about 28%, no sharp cut-off; inactive = mostly below about 43%; also: 0% is about no effect
NS1 function inh: influenza NS1 inhibition; Potency, µM (titrated, usually from 46.1 µM), for inactives: at the top dose activity, positive = more growth; 0.4% of 270,000 active; calls by dose curve; also: potency is read from the fitted curve at half-maximal effect; actives are rising curves; nearly all actives have a fitted effect of over 50% in size
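A cell-based growth assay was used: compounds that relieve NS1-induced slow growth of budding yeast raise OD600. Assay medium was yeast nitrogen base with ammonium sulphate and -URA supplement, pH 6.0, with 2% galactose.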
LmPK inhibitor: LmPK (Leishmania mexicana) enzyme inhibition; purified LmPK, Kinase-Glo ATP luminescence, 1 h; 0.37% of 290,000 active; Potency, µM (top dose mostly 57.5 µM), without a hit: at the top dose activity change, negative = inhibition, actives largely listed as inhibitors; also: potency is read from the fitted curve at half-maximal effect; % is scaled to controls: 0 for no effect and ±100 for the full control effect
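ATP generated from ADP (0.1 mM) and PEP (0.5 mM) by 0.1 nM LmPK over 1 h at room temperature (pH 7.2 imidazole buffer) was detected by coupled luciferase luminescence. Values were normalized to uninhibited and no-enzyme wells.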
Giardia FBPA inh: Giardia lamblia aldolase inhibition. A8B2U2. purified Giardia FBPA. Potency, µM (series often up to 59.6 µM), without a hit: top-dose activity, negative = inhibition, most hits filed as inhibitors. 0.71% of 290,000 active. AID 2451; also: potency is read from the fitted curve at half-maximal effect; % is scaled to controls: 0 for no effect and ±100 for the full control effect; nearly all actives have a fitted effect of over 55% in size
Target sequence (A8B2U2 whole entry, looked up): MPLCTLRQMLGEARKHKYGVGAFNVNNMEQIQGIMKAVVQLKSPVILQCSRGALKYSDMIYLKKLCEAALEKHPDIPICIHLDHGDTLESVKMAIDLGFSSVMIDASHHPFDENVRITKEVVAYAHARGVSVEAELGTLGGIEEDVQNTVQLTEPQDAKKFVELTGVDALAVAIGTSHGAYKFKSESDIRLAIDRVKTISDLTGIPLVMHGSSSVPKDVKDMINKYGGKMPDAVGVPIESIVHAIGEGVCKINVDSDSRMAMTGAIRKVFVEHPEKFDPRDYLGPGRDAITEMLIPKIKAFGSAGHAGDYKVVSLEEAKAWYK
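Giardia FBPA (40 nM reagent) was preincubated 10 min at RT with compound (up to 57.5 uM final), then substrate plus GAPDH/TPI/NAD/arsenate coupling system with diaphorase/resazurin was added; resorufin fluorescence (525/598 nm) was read after 20 min.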
Active calls of the source: *; i = inactive; ? = inconclusive; · = no result shown; + = active, no number; [ ] = another dose, or the depositor's remark. Shown are actives, neighbours in structure and some others; about 14% of the full set was active somewhere. Unless noted, calls follow the shape of the dose curve; as a rule, active = well fitted curve in the direction sought with a large enough effect; inconclusive = small, poorly fitted or top-dose-only effect, or another doubt; inactive = no such curve, though single readings can be large; an effect the other way counts as inactive or inconclusive.

SMILES	Cycloheximide cs	Shiga toxin inh	NS1 function inh	LmPK inhibitor	Giardia FBPA inh
COc1ccc(C(=O)[C@H](Br)[C@H](Br)C(=O)O)cc1	·	·	-56.2%	·	·
COc1ccc(C(=O)N/N=C/c2ccc(OC)c(COc3ccccc3)c2)cc1	10.6	10.5	10.0%	-3.6%	·
CCOC(=O)C1=C(c2ccccc2)c2cc(OC)ccc2OC1C(=O)OCC (stereo unspecified)	8.8	i	·	·	-7.8%[89.2 µM]
O=C(N/N=C/c1c(O)n(Cc2ccccc2)c(=O)[nH]c1=O)c1ccccc1O	16.1*	6.1	?	-0.3%	?
O=C(Nc1ncc(Cc2cccc(Cl)c2)s1)C1CCCO1 (stereo unspecified)	69.1*	115.8*	-4.4%	-2.2%	·
COc1cc2c(cc1NC(=O)COC(=O)C1CC(=O)N(Cc3ccco3)C1)oc1ccccc12 (stereo unspecified)	22.6*	63.1	-3.8%	4.1%	2.8%
CC1CCN(CCCNC(=O)Cn2ncc3c([nH]c4ccccc43)c2=O)CC1	12.5	34.4	24.1%	-4.0%	-13.1%
COc1cccc(NC(=O)Cc2nnc(SCC(=O)NC3CCCC3)n2C)c1	-3.0	-14.6	9.3%	-6.5%	6.6%
CSCCC(NC(=O)c1cccc(C)c1)C(=O)Nc1sccc1C(N)=O (stereo unspecified)	6.4	7.2	9.6%	0.1%	-9.8%
O=C(NCCCn1ccnc1)c1ccc(Cl)s1	-1.7	-12.0	3.7%	-13.9%	·
CCC(C)[C@H](NC(=O)C1CC(=O)N(c2ccc3c(c2)OCO3)C1)C(=O)NC1CCCCC1 (stereo partly specified)	12.7	-2.8	2.0%	-1.6%	-8.5%
Cc1cc(NC(=O)CSc2nc3c(cc2C#N)CCCC3)no1	38.5*	48.9*	-0.5%	-0.7%	0.6%
CC1CCN(CC(=O)c2cccs2)CC1	13.3*	36.7*	-0.2%	2.6%	2.0%
CCc1cc2c(=O)c(-c3cscn3)coc2cc1OC	16.9	101.5*	-6.4%	1.0%	-2.7%
CCn1c(C)csc1=NC(=O)c1ccccc1O	55.9*	107.4*	-69.4%	4.4%	-7.7%
CCCCOc1[nH]c2nc(-c3ccco3)n(Cc3ccco3)c(=N)c2c1C#N	15.6*	6.1	4.4%	6.0%	-7.1%
O=C(NC1CCCCCCC1)NC1CCCCC1	26.1*	22.8	-4.5%	-5.3%	3.9%
CC(CC(=O)c1cccs1)CC(=O)c1cccs1	55.8*	+	-5.8%	0.0%	-9.1%
COc1ccccc1-c1nc(C#N)c(NCCCn2ccnc2)o1	-2.4	-7.8	1.0%	-0.5%	0.2%
CC1CC1c1ccc(/C=C(\C#N)C(=O)Nc2ccc(Cl)cc2)o1 (stereo unspecified)	63.0*	113.3*	-4.9%	-1.0%	-1.6%
O=C(O)c1ccc(/C=N/Nc2ncc(Cl)cc2Cl)cc1	20.6	65.2*	-4.1%	-0.5%	?
CCOC(=O)COc1nc2c(c(-c3ccco3)c1C#N)CCc1ccccc1-2	18.7	41.8*	-6.4%	-1.1%	-14.4%
CCn1c(C)nc2cc(C(=O)N/N=C/c3ccccc3)ccc21	34.1*	94.2*	1.6%	-1.3%	-0.3%
COc1ccc(OCc2cc(C(=O)NCCN3CCCc4ccccc43)no2)c(Cl)c1	15.7*	15.4	27.6%	0.7%	·
O=C1C2C3CCC(C3)C2C(=O)N1Cc1ccco1 (stereo unspecified)	-1.5	7.0	15.3%	2.3%	2.5%
SMILES	Cycloheximide cs	Shiga toxin inh	NS1 function inh	LmPK inhibitor	Giardia FBPA inh
COc1ccccc1C(CNC(=O)c1ccc(S(=O)(=O)NCc2ccco2)cc1)N(C)C (stereo unspecified)	0.8	16.5	2.5%	-0.8%	4.1%
Cc1ccc(OC(=O)Nc2ccccc2)cc1	43.1*	64.9*	·	-17.7%	0.1%
Fc1ccc(-c2csc(-c3cccnc3)n2)cc1F	22.5	60.9*	-86.3%	1.0%	20.8%
Fc1ccc(-n2nnc(-c3ccccc3Cl)n2)cc1	1.7	-9.0	15.8%	0.8%	-17.7%
COc1ccc(S(=O)(=O)Nc2ccc(O)c(Sc3ncn[nH]3)c2)cc1	1.2	-5.5	-2.5%	2.2%	-21.5%
Cc1cc(-c2cc(C)c(O)c(C(C)(C)C)c2)cc(C(C)(C)C)c1O	·	·	-30.6%	·	·
CCN(CC)CCNC(=O)c1ccc(N2CCCCC2)c(NS(=O)(=O)c2ccc(C)cc2)c1	-2.3	-9.5	-7.8%	-5.1%	-16.2%
Cc1cccc(NC(=O)Cn2cnc3c(oc4ccccc43)c2=O)c1	1.0	-7.8	·	3.2%	1.5%
COc1cccc(C(=O)OCc2ccccc2C#N)c1O	21.1*	35.8	-13.0%	12.4%	-11.0%
COC(=O)CNC(=O)[C@@]1(Cc2ccccc2)C=C[C@@H](C)N1C(=O)c1ccccc1	·	·	·	·	0.7%
CN1CCC(=O)N([C@H](CN=[N+]=[N-])c2ccccc2)CC1	22.9*	19.6*	?	-5.1%	-3.0%
CCOC(=O)c1[nH]c2ccc(OC)cc2c1NC(=O)/C=C/c1ccc2c(c1)OCO2	7.2	19.1	23.8%	2.9%	6.6%
